Data from PubChem BioAssay (Tox21).
Where “and” joins values, the source holds several entries; their conditions need not be identical. Identical values can stand only once. Results filed as inconclusive are left out. Calls of active or inactive are those of the source. Calls follow the shape of the dose curve; as a rule, active = well fitted curve in the direction sought with a large enough effect in the repeat runs; inconclusive = weak or mixed curves; inactive = no such curve, though single readings can be large; an effect the other way counts as inactive or inconclusive.

These molecules were tested against Cytochrome P450 1A2 (Homo sapiens) (UniProt P05177) (assay: Cytochrome P450 Family 1 Subfamily A Member 2 (CYP1A2) small molecule antagonists: luciferase reporter qHTS assay (AID 1671199)). Conditions: P450-Glo CYP1A2 enzyme, luciferin luminescence, 1 h; series mostly up to 115 µM; activity change, negative = inhibition: at the top concentration.
Cytochrome P450 1A2 (Homo sapiens), sequence (P05177 whole entry, looked up): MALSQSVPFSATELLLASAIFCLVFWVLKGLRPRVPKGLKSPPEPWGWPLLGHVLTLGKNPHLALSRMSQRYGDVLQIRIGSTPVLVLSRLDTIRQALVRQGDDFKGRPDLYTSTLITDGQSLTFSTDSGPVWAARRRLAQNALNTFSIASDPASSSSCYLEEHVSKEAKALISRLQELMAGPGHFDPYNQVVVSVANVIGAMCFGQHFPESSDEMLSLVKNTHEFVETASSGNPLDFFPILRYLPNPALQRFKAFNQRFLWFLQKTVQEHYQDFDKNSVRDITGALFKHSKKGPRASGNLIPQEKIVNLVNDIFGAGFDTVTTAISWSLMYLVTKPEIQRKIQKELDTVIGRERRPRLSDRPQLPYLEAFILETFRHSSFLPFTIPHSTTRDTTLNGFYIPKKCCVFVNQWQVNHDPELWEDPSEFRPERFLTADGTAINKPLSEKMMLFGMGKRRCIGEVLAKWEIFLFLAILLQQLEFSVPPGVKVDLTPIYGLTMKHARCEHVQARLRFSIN
Method in brief: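 Steps: enzyme-substrate mix dispensed; test compounds and furafylline control pinned in; 10 min room temperature; NADPH regeneration solution added, 1 h; reaction stopped with luciferin detection reagent; luminescence read after 20 min.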
% is scaled to controls: 0 for no effect and ±100 for the full control effect; potency is read from the fitted curve at half-maximal effect.
Also: nearly all actives have a fitted effect of over 50% in size.

Compound	activity change, negative = inhibition	Potency
O=C(/C=C/c1ccc(O)c(O)c1)O[C@@H](C(=O)O)[C@@H](OC(=O)/C=C/c1ccc(O)c(O)c1)C(=O)O	-12% (inactive)	
CNc1ccc([N+](=O)[O-])cc1		35.7 µM (active)
CCC(CC)C(C)CCOC(C)=O (stereo not drawn)	-19.6% (inactive)	
CCCCCCCCCCOC(=O)c1ccccc1C(=O)OCCCCCCCC	-26.6% (inactive)	
CCCCCc1ccc(Cl)cc1	-11.5% (inactive)	
CCCCCCCCCCCCCCCC[N+](C)(C)CC	-1.83% [at 53 µM] (inactive)	
Nc1ccc(Oc2ccc(Cl)cc2)cc1		34.8 µM (active)
C1CCC(SSC2CCCCC2)CC1		25.2 µM (active)
C=CC(=O)Nc1cc2c(Nc3ccc(F)c(Cl)c3)ncnc2cc1OCCCN1CCOCC1	11.5% [at 53 µM] (inactive)	
O=c1[nH]c(=O)n([C@H]2C[C@H](O)[C@@H](CO)O2)cc1F	7.89% [at 53 µM] (inactive)	
CC(C)(C)c1ccc(C(O)CCCN2CCC(C(O)(c3ccccc3)c3ccccc3)CC2)cc1 (stereo not drawn)	10.4% [at 53 µM] (inactive)	
O=C(O)Cc1ccccc1Nc1c(Cl)cccc1Cl		inactive
C=CCn1c(=O)n(CC=C)c(=O)n(CC=C)c1=O		31.6 µM (active)
C=C(C)C(=O)OCCCCCCCCCC	-12.7% (inactive)	
CC1(C)[C@@H](O)CC[C@]2(C)[C@H]3C(=O)C=C4[C@@H]5C[C@@](C)(C(=O)O)CC[C@]5(C)CC[C@@]4(C)[C@]3(C)CC[C@@H]12	-12.6% (inactive)	
C=CCCC(=O)/C=C/C1C(C)=CCCC1(C)C (stereo not drawn)	-25.3% (inactive)	
FC(F)(F)c1cccc(Cl)c1	-17.1% (inactive)	
O=C(Oc1ccccc1)Oc1ccccc1		35.4 µM (active)
CN(C)c1ccc(C(=C2C=CC(=[N+](C)C)C=C2)c2ccc(N(C)C)cc2)cc1		11.2 µM (active) and 20 µM (active) and 10.2 µM (active)
O=S(=O)(O)c1ccccc1/C=C/c1ccc(-c2ccc(/C=C/c3ccccc3S(=O)(=O)O)cc2)cc1	-10.6% (inactive)	

Each molecule was assayed against Voltage-gated inwardly rectifying potassium channel KCNH2 (Homo sapiens) (UniProt Q12809) (assay: Human Ether-a-go-go-Related Gene (hERG) channel small molecule antagonists: fluorescence cell-based qHTS assay (AID 1671200;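 as to activity change, negative = inhibition: hERG-expressing U2OS cells given a thallium stimulus after FluxOR II dye loading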)). Conditions: hERG-U2OS cells, FluxOR thallium flux fluorescence; series mostly up to 76.8 µM; activity change, negative = inhibition: at the top concentration.
Voltage-gated inwardly rectifying potassium channel KCNH2 (Homo sapiens), sequence (Q12809 whole entry, looked up): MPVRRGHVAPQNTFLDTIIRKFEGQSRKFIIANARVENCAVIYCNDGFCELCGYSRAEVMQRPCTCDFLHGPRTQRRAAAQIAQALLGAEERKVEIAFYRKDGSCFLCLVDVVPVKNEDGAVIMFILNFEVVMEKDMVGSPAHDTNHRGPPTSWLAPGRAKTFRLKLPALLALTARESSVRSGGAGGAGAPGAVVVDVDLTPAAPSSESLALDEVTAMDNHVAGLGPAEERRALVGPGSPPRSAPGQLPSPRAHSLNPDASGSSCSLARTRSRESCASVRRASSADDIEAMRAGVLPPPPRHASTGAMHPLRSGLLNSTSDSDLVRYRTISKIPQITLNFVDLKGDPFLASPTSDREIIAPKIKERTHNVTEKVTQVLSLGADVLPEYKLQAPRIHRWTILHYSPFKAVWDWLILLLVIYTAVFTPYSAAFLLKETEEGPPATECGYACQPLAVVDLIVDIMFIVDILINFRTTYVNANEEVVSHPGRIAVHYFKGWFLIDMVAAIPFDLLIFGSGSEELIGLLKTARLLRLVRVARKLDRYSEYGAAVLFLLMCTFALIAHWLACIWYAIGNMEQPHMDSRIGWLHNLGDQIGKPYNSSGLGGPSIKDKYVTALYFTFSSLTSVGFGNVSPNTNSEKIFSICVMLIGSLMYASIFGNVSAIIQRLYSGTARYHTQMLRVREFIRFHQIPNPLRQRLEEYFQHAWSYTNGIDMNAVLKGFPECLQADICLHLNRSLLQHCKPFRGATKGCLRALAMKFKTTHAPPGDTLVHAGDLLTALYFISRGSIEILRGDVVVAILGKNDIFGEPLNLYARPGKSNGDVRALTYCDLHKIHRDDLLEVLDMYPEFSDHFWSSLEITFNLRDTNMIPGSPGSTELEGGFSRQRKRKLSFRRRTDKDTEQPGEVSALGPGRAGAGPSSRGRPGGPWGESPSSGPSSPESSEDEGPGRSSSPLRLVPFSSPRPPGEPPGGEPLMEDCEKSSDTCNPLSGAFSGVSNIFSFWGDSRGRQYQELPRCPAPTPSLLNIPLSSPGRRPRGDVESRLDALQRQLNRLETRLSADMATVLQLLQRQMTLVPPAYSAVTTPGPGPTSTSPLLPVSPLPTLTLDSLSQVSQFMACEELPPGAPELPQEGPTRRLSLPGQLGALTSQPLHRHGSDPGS
Method in brief: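 Thallium served as the potassium surrogate; its influx into dye-loaded U2OS cells carrying the channel was measured by fluorescence over 2 min.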

Compound	activity change, negative = inhibition	Potency
O=c1c(O)c(-c2ccc(O)cc2O)oc2cc(O)cc(O)c12	-6.46% (inactive)	
COc1cccc(OC)c1C(=O)O	-7.52% (inactive)	
CCC(CC)C(C)CCOC(C)=O (stereo not drawn)	0.0938% (inactive)	
CCCCCCCCCCOC(=O)c1ccccc1C(=O)OCCCCCCCC	2.68% (inactive)	
C[Si](Cl)(c1ccccc1)c1ccccc1	-5.72% (inactive)	
CN(C)CCN1CCN(c2cccc(Cl)c2)C1=O	-5.36% [at 35.3 µM] (inactive)	
C1CCC(SSC2CCCCC2)CC1	-12.7% (inactive)	
C=CC(=O)Nc1cc2c(Nc3ccc(F)c(Cl)c3)ncnc2cc1OCCCN1CCOCC1	-21.9% [at 35.3 µM] (inactive)	
CC1=CCC(=C(C)C)CC1	-2.72% (inactive)	
O=C(O)Cc1ccccc1Nc1c(Cl)cccc1Cl		inactive
C=CCn1c(=O)n(CC=C)c(=O)n(CC=C)c1=O	6.11% (inactive)	
C=CC(C)(CCC=C(C)C)OC=O (stereo not drawn)	-7.67% (inactive)	
CCCCCCCCCCCC(=O)OCC(C)OC(=O)CCCCC(=O)O (stereo not drawn)	-0.558% [at 35.3 µM] (inactive)	
CC(C)Cn1cnc2c(N)nc3ccccc3c21	-8.33% [at 15.8 µM] (inactive)	
FC(F)(F)c1cccc(Cl)c1	6.48% (inactive)	
Cc1c(C)c2c(c(C)c1OC(=O)c1cccnc1)CC[C@@](C)(CCC[C@H](C)CCC[C@H](C)CCCC(C)C)O2	-1.04% [at 35.3 µM] (inactive)	
CC(C(=O)O)c1ccc2c(c1)[nH]c1ccc(Cl)cc12 (stereo not drawn)	0.915% [at 35.3 µM] (inactive)	
O=C(Oc1ccccc1)Oc1ccccc1	-13.2% (inactive)	
CC(C)OC(=O)C(O)(CC(=O)O)CC(=O)O	-4.8% (inactive)	
OC1CCCc2ccccc21 (stereo not drawn)	0.0726% (inactive)	
CN(C)c1ccc(C(=C2C=CC(=[N+](C)C)C=C2)c2ccc(N(C)C)cc2)cc1		3.45 µM (active) and 3.47 µM (active) and 2.68 µM (active)
O=S(=O)(O)c1ccccc1/C=C/c1ccc(-c2ccc(/C=C/c3ccccc3S(=O)(=O)O)cc2)cc1	-2.25% (inactive)	
CCC(C)(CCC(C)C)C(=O)[O][Sn]([CH3])([CH3])[O]C(=O)C(C)(CC)CCC(C)C (stereo not drawn)	0.0213% (inactive)	

These molecules were tested against Cytochrome P450 3A4 (Homo sapiens) (UniProt P08684) (assay: Cytochrome P450 Family 3 Subfamily A Member 4 (CYP3A4) small molecule antagonists: luciferase reporter qHTS assay (AID 1671201)). Conditions: P450-Glo CYP3A4 enzyme, luciferin luminescence, 1 h; series mostly up to 115 µM; activity change, negative = inhibition: at the top concentration.
Cytochrome P450 3A4 (Homo sapiens), sequence (P08684 whole entry, looked up): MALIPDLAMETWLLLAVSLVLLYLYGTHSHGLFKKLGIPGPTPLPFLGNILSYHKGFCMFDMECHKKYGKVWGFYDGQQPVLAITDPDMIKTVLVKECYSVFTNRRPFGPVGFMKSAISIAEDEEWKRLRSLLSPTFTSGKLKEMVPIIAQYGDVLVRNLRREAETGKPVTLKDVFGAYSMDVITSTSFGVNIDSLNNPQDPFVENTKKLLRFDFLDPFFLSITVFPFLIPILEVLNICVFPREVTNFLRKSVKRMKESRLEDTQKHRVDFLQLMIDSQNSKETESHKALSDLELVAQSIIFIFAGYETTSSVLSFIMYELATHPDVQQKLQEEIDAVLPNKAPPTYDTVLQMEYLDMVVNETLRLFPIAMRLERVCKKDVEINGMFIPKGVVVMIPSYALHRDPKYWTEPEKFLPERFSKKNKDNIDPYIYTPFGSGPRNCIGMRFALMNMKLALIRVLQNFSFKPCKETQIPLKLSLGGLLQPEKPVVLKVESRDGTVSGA
Method in brief: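 Relative luminescence units after 20 min with luciferin detection reagent served as read-out. Beforehand, CYP3A4 turned over a proluciferin substrate for 1 h at room temperature with NADPH regeneration, following 10 min compound preincubation.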

Compound	activity change, negative = inhibition	Potency
O=c1c(O)c(-c2ccc(O)cc2O)oc2cc(O)cc(O)c12	-6.36% (inactive)	
O=C(/C=C/c1ccc(O)c(O)c1)O[C@@H](C(=O)O)[C@@H](OC(=O)/C=C/c1ccc(O)c(O)c1)C(=O)O	1.18% (inactive)	
CNc1ccc([N+](=O)[O-])cc1	44% (inactive)	
CCC(CC)C(C)CCOC(C)=O (stereo not drawn)	4.94% (inactive)	
CCCCCCCCCCOC(=O)c1ccccc1C(=O)OCCCCCCCC	-22.2% (inactive)	
CCCCCc1ccc(Cl)cc1	3.6% (inactive)	
COC(C)=O	1.8% (inactive)	
CN(C)CCN1CCN(c2cccc(Cl)c2)C1=O	9.9% [at 52.9 µM] (inactive)	
Nc1ccc(Oc2ccc(Cl)cc2)cc1		17.5 µM (active)
C1CCC(SSC2CCCCC2)CC1	6.1% (inactive)	
O=c1[nH]c(=O)n([C@H]2C[C@H](O)[C@@H](CO)O2)cc1F	0.161% [at 52.9 µM] (inactive)	
CC(C)(C)c1ccc(C(O)CCCN2CCC(C(O)(c3ccccc3)c3ccccc3)CC2)cc1 (stereo not drawn)	157% [at 52.9 µM] (inactive)	
O=C(O)Cc1ccccc1Nc1c(Cl)cccc1Cl		inactive
C=CCn1c(=O)n(CC=C)c(=O)n(CC=C)c1=O		2.82 µM (active)
CCCCCCCCCCCC(=O)OCC(C)OC(=O)CCCCC(=O)O (stereo not drawn)		8.71 µM (active)
CN1CCN2c3ccccc3Cc3ccccc3C2C1 (stereo not drawn)	37.7% [at 52.9 µM] (inactive)	
CC1(C)[C@@H](O)CC[C@]2(C)[C@H]3C(=O)C=C4[C@@H]5C[C@@](C)(C(=O)O)CC[C@]5(C)CC[C@@]4(C)[C@]3(C)CC[C@@H]12	-13.8% (inactive)	
C=CCCC(=O)/C=C/C1C(C)=CCCC1(C)C (stereo not drawn)		17.8 µM (active)
CCCCOC(=O)CO	9.24% (inactive)	
CCC(COC(=O)CCS)(COC(=O)CCS)COC(=O)CCS		3.56 µM (active)
Cc1c(C)c2c(c(C)c1OC(=O)c1cccnc1)CC[C@@](C)(CCC[C@H](C)CCC[C@H](C)CCCC(C)C)O2	11.1% [at 52.9 µM] (inactive)	
CC(C(=O)O)c1ccc2c(c1)[nH]c1ccc(Cl)cc12 (stereo not drawn)	20.9% [at 52.9 µM] (inactive)	
O=C(Oc1ccccc1)Oc1ccccc1	6.76% (inactive)	
CC(C)OC(=O)C(O)(CC(=O)O)CC(=O)O	4.73% (inactive)	
O=S(=O)(O)c1ccccc1/C=C/c1ccc(-c2ccc(/C=C/c3ccccc3S(=O)(=O)O)cc2)cc1	53.6% (inactive)	
